What all share (settings): outcome: dose series up to 57.1 µM unless noted
A short description of assay [1]: Primary qHTS for Huh7 cytotoxicity: counterscreen for inhibitors of MERS-S pseudotyped particle cell entry (AID 1479147). (Quantitative high-throughput screening tests each substance at several concentrations.)
Assay [2] can be described thus: Primary qHTS for inhibitors of SARS-S pseudo-typed particle cell entry (AID 1479145). Also: series mostly up to about 57 µM; nearly all actives have a fitted effect of over 45% in size.
Assay [3] in a line: Primary qHTS for inhibitors of MERS-S pseudo-typed particle cell entry (AID 1479149). Also: nearly all actives have a fitted effect of over 60% in size.

Inconclusive results are not listed. Activity calls are given as the source filed them. Calls follow the shape of the full dose curve.

With `CC[C@H]1CN2CC[C@H]1C[C@@H]2[C@@H](O)c1ccnc2ccc(OC)cc12`, in assay [1], the outcome was inactive.
For `CCNC1(c2cccs2)CCCCC1=O` (configuration not stated), the outcome in assay [2], in assay [1] and in assay [3] was inactive.
`CC(N)Cc1ccc(O)cc1` (configuration not stated): the result in assay [2], in assay [1] and in assay [3] was inactive.

(Values after PubChem BioAssay (NCATS).)
